Source: ChEMBL document CHEMBL1961873, “Compounds: GSK PKIS; Assays: Nanosyn kinase panel” (2012)

What was measured:
[1] = molecular target: Protein kinase C gamma type (Homo sapiens) (UniProt P05129); details: at 1 µM;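 further: each value is an averaged percent inhibition of the enzyme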
[2] = molecular target: T1, Protein kinase C iota type (Homo sapiens) (UniProt P41743); details: at 0.1 µM
T1 sequence (whole entry): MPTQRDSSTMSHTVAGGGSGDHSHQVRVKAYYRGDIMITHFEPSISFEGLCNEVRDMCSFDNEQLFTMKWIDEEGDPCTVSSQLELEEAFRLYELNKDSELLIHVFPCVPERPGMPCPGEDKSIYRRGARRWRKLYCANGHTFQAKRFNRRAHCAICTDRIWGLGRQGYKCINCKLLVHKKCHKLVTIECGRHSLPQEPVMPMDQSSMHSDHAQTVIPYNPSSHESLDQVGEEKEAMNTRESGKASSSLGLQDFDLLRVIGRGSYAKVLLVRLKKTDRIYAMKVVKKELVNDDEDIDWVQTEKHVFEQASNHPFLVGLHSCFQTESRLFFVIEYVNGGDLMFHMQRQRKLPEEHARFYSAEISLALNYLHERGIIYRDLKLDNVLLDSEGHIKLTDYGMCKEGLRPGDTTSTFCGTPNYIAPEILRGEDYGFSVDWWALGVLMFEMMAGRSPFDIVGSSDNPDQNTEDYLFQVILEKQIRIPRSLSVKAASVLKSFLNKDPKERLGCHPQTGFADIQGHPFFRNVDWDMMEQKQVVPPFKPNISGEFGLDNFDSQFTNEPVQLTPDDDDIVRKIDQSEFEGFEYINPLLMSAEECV

[3] = molecular target: T1, Protein kinase C iota type (Homo sapiens); details: at 1 µM
[4] = molecular target: Protein kinase C theta type (Homo sapiens) (UniProt Q04759); details: at 0.1 µM
[5] = molecular target: Protein kinase C theta type (Homo sapiens) (UniProt Q04759); details: at 1 µM
[6] = molecular target: Protein kinase C beta type (Homo sapiens) (UniProt P05771); details: at 0.1 µM
[7] = molecular target: Protein kinase C beta type (Homo sapiens) (UniProt P05771); details: at 1 µM
[8] = molecular target: T2, Serine/threonine-protein kinase D1 (Homo sapiens) (UniProt Q15139); details: at 0.1 µM
T2 sequence (whole entry): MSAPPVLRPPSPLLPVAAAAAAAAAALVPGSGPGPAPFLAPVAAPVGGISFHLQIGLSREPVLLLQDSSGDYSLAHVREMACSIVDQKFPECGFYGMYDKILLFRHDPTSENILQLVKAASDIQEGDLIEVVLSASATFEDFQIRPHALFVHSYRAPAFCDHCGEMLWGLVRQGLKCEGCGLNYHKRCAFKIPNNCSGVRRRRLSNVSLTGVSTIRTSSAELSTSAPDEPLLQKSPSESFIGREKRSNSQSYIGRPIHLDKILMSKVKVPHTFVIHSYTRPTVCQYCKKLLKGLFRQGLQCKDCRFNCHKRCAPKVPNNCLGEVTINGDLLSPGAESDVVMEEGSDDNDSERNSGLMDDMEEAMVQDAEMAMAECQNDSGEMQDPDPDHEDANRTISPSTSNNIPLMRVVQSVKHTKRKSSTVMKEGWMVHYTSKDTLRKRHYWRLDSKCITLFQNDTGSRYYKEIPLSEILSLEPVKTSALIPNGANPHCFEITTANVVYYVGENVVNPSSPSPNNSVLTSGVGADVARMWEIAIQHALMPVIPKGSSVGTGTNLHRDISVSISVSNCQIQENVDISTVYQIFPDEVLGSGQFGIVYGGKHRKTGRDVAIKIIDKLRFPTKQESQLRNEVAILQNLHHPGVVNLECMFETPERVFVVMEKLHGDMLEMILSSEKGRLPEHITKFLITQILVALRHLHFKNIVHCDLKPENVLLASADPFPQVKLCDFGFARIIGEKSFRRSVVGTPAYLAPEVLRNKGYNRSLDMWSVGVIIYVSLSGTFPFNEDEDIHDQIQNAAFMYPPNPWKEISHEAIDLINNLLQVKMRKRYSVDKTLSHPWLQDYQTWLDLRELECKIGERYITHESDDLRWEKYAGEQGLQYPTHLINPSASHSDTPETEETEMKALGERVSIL

[9] = molecular target: T2, Serine/threonine-protein kinase D1 (Homo sapiens); details: at 1 µM
[10] = molecular target: T3, Serine/threonine-protein kinase D2 (Homo sapiens) (UniProt Q9BZL6); details: at 0.1 µM
T3 sequence (whole entry): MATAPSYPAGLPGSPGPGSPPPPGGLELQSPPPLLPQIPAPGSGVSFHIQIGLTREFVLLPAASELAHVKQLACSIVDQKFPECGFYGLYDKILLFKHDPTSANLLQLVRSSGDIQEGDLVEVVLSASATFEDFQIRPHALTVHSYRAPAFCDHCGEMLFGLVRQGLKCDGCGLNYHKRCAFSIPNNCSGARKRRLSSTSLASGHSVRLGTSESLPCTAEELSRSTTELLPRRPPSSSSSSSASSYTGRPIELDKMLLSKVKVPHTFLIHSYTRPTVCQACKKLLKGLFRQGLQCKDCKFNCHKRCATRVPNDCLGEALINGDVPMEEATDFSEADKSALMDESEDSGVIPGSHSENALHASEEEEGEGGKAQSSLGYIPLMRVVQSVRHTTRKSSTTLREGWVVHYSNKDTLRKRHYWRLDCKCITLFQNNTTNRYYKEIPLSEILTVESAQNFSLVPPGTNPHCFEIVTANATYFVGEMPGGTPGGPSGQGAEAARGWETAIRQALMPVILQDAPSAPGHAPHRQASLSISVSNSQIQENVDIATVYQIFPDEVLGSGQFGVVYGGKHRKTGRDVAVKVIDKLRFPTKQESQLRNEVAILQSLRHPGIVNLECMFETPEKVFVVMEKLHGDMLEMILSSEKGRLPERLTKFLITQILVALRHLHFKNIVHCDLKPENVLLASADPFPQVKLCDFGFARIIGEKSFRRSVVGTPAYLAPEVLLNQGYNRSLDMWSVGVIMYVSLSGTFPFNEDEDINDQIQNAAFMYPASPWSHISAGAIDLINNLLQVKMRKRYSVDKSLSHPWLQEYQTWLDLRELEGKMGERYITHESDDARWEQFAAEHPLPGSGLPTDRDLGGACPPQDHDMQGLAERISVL

[11] = molecular target: T3, Serine/threonine-protein kinase D2 (Homo sapiens); details: at 1 µM
[12] = molecular target: T4, Serine/threonine-protein kinase D3 (Homo sapiens) (UniProt O94806); details: at 0.1 µM
T4 sequence (whole entry): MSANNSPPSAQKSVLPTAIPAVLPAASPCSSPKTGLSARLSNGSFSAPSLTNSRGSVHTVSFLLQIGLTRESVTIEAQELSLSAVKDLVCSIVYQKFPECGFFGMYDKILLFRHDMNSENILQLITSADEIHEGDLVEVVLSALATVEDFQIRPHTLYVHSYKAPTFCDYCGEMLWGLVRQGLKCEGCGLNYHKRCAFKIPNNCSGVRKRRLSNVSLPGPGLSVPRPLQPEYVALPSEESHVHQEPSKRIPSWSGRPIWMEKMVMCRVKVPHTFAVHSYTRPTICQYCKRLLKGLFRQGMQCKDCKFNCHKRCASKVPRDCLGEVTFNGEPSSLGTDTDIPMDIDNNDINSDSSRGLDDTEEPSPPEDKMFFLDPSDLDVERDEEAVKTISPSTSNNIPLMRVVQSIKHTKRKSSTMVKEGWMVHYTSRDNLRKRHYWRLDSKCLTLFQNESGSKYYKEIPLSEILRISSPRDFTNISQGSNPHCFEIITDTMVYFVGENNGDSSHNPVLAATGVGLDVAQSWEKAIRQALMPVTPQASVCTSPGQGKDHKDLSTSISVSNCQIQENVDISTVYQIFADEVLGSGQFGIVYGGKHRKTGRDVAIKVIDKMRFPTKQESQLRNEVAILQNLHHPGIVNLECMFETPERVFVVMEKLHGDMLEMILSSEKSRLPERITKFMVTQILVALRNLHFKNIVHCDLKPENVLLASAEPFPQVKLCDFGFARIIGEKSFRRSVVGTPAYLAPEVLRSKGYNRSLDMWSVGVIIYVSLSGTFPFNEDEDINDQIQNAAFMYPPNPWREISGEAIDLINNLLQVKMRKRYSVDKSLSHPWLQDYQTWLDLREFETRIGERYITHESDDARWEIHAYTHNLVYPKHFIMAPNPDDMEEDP

[13] = molecular target: T4, Serine/threonine-protein kinase D3 (Homo sapiens); details: at 1 µM
[14] = molecular target: T5, cGMP-dependent protein kinase 1 (Homo sapiens) (UniProt Q13976); details: at 0.1 µM
T5 sequence (whole entry): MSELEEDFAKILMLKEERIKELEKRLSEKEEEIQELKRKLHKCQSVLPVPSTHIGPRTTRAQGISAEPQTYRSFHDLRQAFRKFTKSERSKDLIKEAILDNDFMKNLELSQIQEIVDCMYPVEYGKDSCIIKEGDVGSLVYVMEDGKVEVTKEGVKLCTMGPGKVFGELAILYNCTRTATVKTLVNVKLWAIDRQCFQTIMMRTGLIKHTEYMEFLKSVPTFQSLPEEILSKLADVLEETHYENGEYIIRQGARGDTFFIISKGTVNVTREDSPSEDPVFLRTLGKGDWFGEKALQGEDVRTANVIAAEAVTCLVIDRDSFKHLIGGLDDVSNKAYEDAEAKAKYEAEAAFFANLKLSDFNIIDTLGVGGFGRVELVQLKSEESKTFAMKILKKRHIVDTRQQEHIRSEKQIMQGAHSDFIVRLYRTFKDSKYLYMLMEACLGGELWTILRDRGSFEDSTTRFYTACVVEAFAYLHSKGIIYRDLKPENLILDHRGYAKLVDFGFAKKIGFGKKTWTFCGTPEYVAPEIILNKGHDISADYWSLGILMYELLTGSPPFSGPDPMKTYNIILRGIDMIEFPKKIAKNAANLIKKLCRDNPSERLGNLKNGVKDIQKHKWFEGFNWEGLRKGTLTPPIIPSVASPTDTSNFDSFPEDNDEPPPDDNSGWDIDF

[15] = molecular target: T5, cGMP-dependent protein kinase 1 (Homo sapiens); details: at 1 µM
[16] = molecular target: T6, cGMP-dependent protein kinase 2 (Homo sapiens) (UniProt Q13237); details: at 0.1 µM
T6 sequence (whole entry): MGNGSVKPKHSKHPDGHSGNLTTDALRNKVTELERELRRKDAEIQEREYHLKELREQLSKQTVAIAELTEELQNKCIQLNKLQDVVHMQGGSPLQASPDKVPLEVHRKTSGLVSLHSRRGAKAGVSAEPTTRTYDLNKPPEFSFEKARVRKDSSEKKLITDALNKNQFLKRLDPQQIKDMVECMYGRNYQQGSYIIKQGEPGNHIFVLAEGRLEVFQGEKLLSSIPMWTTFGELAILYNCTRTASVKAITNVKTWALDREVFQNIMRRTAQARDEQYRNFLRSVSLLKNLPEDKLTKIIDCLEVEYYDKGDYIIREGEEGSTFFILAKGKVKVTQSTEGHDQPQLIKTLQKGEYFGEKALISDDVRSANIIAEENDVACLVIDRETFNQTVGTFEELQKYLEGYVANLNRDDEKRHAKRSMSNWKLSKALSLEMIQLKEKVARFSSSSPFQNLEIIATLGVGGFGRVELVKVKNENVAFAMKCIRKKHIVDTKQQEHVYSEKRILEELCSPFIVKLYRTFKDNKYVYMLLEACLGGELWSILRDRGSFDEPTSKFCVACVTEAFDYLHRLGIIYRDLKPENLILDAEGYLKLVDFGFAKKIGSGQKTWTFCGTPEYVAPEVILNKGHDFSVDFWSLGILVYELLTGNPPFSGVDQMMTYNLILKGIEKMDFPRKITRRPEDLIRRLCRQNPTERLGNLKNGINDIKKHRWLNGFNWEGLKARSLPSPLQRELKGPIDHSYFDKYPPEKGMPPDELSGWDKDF

[17] = molecular target: T6, cGMP-dependent protein kinase 2 (Homo sapiens); details: at 1 µM
[18] = molecular target: T7, cAMP-dependent protein kinase catalytic subunit PRKX (Homo sapiens) (UniProt P51817); details: at 0.1 µM
T7 sequence (whole entry): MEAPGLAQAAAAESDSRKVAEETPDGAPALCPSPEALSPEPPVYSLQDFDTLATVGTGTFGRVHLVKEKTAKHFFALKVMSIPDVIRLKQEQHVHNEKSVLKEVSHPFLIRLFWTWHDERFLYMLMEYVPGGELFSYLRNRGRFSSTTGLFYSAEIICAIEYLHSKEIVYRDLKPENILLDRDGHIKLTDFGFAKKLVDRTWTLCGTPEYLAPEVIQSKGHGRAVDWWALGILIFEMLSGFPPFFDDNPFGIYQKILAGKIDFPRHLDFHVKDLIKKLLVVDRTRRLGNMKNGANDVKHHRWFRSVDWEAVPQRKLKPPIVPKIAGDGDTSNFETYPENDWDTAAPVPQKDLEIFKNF

[19] = molecular target: T7, cAMP-dependent protein kinase catalytic subunit PRKX (Homo sapiens); details: at 1 µM
[20] = molecular target: Rho-associated protein kinase 1 (Homo sapiens) (UniProt Q13464); details: at 0.1 µM;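 further: values are mean percent inhibition of ROCK1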
Rho-associated protein kinase 1 (Homo sapiens), sequence (Q13464 2-1354 limits assumed): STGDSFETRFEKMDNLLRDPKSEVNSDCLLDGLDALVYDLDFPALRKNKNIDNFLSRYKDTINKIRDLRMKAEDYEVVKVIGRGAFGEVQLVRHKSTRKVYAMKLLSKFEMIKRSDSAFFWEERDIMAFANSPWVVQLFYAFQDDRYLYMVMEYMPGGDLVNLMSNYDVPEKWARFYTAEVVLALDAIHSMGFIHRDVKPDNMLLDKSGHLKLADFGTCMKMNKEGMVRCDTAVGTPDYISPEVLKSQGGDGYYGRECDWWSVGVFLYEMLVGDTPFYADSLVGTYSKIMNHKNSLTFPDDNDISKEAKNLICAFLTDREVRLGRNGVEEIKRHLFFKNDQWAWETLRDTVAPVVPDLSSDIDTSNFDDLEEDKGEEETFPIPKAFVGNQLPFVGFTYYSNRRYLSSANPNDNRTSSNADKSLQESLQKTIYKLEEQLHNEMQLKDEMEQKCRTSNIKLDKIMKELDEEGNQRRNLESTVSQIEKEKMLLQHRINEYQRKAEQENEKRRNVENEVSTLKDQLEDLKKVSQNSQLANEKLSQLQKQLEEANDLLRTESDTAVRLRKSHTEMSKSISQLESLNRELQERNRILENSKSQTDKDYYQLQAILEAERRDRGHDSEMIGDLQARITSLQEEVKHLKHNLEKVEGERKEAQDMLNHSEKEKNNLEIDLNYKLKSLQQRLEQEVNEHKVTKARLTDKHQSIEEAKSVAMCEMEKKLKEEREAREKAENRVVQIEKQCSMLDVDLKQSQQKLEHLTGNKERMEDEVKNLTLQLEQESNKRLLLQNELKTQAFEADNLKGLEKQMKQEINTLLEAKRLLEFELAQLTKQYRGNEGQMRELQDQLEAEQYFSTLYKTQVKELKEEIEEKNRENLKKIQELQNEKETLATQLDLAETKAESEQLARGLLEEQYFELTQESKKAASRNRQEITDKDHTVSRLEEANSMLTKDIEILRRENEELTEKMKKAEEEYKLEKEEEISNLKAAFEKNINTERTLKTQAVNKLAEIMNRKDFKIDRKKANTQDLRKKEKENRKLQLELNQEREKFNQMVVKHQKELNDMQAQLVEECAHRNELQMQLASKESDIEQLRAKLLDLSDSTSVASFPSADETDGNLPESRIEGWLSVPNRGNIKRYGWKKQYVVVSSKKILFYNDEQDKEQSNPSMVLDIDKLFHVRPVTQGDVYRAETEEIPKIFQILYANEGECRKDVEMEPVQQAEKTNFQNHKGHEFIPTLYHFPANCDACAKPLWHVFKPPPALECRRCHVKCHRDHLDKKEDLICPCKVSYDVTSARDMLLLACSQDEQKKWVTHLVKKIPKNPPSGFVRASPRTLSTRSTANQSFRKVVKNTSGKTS

Protein kinase C beta type (Homo sapiens), sequence (P05771 2-671 limits assumed): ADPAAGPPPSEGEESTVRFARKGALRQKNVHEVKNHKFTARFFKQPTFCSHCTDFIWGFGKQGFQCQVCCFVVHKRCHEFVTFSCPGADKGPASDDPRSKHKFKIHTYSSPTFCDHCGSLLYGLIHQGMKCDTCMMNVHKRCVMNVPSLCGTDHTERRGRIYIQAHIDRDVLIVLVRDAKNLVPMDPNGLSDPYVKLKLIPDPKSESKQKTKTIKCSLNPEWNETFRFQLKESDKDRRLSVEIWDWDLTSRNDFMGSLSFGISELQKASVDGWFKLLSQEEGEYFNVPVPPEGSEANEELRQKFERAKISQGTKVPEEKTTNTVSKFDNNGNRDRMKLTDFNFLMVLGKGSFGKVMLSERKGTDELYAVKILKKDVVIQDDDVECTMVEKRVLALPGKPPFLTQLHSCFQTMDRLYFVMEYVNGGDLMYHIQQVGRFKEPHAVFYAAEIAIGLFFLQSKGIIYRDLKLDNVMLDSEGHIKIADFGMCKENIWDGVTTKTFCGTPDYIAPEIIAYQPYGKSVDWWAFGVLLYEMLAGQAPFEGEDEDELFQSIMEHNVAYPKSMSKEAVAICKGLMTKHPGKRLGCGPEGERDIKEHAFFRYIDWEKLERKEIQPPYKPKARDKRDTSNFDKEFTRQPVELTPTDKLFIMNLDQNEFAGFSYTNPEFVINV
Protein kinase C theta type (Homo sapiens), sequence (Q04759 whole entry, looked up): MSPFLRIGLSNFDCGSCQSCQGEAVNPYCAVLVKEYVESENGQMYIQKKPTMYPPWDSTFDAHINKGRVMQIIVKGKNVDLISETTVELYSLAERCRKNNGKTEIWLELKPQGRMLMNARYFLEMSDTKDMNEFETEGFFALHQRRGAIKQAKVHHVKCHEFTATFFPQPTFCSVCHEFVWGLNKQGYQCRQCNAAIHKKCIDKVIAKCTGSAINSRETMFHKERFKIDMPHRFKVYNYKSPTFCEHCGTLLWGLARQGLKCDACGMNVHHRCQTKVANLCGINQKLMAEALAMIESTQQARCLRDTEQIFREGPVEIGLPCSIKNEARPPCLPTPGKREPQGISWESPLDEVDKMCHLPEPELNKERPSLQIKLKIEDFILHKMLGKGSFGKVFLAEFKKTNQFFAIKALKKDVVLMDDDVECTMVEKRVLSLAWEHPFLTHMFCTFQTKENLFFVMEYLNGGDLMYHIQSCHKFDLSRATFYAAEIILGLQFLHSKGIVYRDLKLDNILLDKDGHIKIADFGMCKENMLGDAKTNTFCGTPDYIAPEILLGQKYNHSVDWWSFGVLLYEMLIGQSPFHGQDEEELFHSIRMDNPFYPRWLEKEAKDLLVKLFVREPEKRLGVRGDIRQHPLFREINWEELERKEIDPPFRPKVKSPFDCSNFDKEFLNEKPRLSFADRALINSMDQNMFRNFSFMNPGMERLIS

Row | Compound | inhibition [1] [%] | inhibition [2] [%] | inhibition [3] [%] | inhibition [4] [%] | inhibition [5] [%] | inhibition [6] [%] | inhibition [7] [%] | inhibition [8] [%] | inhibition [9] [%] | inhibition [10] [%] | inhibition [11] [%] | inhibition [12] [%] | inhibition [13] [%] | inhibition [14] [%] | inhibition [15] [%] | inhibition [16] [%] | inhibition [17] [%] | inhibition [18] [%] | inhibition [19] [%] | inhibition [20] [%]
1 | COc1cc2ncn(-c3cc(OCc4ccccc4Cl)c(C(N)=O)s3)c2cc1OC | 2.36 | 1.15 | 0.82 | -0.26 | 0.66 | 0.93 | 0.76 | 0.01 | 0.57 | -0.54 | 1.64 | 0.33 | 0.33 | 1.08 | 3.55 | 0.53 | 1.84 | -0.05 | -3.1 | -0.3
2 | CCn1c(-c2nonc2N)nc2cnc(Oc3cccc(NC(=O)c4ccc(OCCN5CCOCC5)cc4)c3)cc21 | 55 | 23.4 | 64.9 | 20 | 67.4 | 11.6 | 42.4 | 2.46 | 3.36 | 3.04 | 4.52 | 2.2 | 2.69 | 60.5 | 76.6 | 27.3 | 66.3 | 18.6 | 63.1 | –
3 | COc1cc2ncn(-c3cc(O[C@@H](C)c4ccccc4Cl)c(C(N)=O)s3)c2cc1OC | 1.93 | 3.86 | 4.88 | 2.16 | 3.24 | 1.99 | 5.36 | 5.25 | 6.69 | 4.18 | 2.84 | 4.96 | 4.78 | 3.4 | 4.72 | 4.02 | 5.22 | 3.8 | 3.91 | 2.15
4 | N#Cc1c(NC(=O)c2cccc3ccccc23)sc2c1CCCC2 | 0.67 | 1.98 | 2.38 | 1.69 | 0.74 | 2.18 | 2.04 | 4.23 | 4.24 | 2.17 | 2.96 | 4.61 | 4.09 | 3.4 | 3.28 | 1.51 | 3.5 | 2.34 | 1.92 | 0.98
